# Most compounds without a hit are left out; they make up all but 9.3% or so of the library.
# ELG1 genotox – qHTS screen for small molecules that induce genotoxicity in human embryonic kidney (HEK293T) cells expressing luciferase-tagged ELG1; AID 504466, 2011; Potency, µM (titrated, usually from 46 µM), for inactives: top-dose activity change, positive = activation, usual class: activators; 330,000 tested, 1.3% active; HEK293T ELG1-luciferase reporter, luminescence, 16 h; further: % of control where 0% means no effect; nearly all actives have a fitted effect of over 60% in size
#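 Step 1: seed 2,000 HEK293T ELG1-luciferase cells per well. Step 2: add compound or DMSO, incubate 16 hr at 37 °C. Step 3: ONE-Glo, 30 min at room temperature, read luminescence.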
# NPC1 promoter act – qHTS Assay for NPC1 Promoter Activators. Huh7 NPC1 promoter luciferase reporter, 24 h. Potency, µM (highest dose often 9.22 µM), inactives show top-dose activation, hits mostly activators. 320,000 tested, 2.4% active. AID 485313, 2010; further: % of control where 0% means no effect; nearly all actives have a fitted effect of over 60% in size
#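 Stably transfected Huh7 (NPC1 promoter→luciferase), 1500 cells/well in Opti-MEM + 10% FBS, 2 h settle, then compound 24 h at 37 °C. Luminescence after 10 min with Amplite reagent.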
# SMN2 splice enh – qHTS Assay for Enhancers of SMN2 Splice Variant Expression; HEK293 SMN2-luciferase splicing reporter, luminescence, 30-36 h; Potency, µM (highest dose often 46.1 µM), without a hit: top-dose activity change, positive = activation, actives largely listed as activators; 210,000 tested, 2.8% active; AID 1458, 2008; further: % of control where 0% means no effect; nearly all actives have a fitted effect of over 55% in size
#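 qHTS luciferase splicing reporter: luminescence rises when SMN2 exon 7 is included in transfected HEK293 cells. Compound exposure lasted 30-36 h at 37C, with 4.5 mM final sodium butyrate as control, followed by a ONE-Glo read.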
# ELG1 repair inh – qHTS screen for small molecules that inhibit ELG1-dependent DNA repair in human embryonic kidney (HEK293T) cells expressing luciferase-tagged ELG1 | HEK293T ELG1-luciferase reporter, luminescence, 16 h; DNA damage induced by 5-fluorouridine | Potency, µM (top dose mostly 46.1 µM), without a hit: at the top dose activity change, negative = inhibition, hits mostly inhibitors | 330,000 tested, 2.3% active | AID 504467, 2011; further: on the % scale 0 is the no-effect control and ±100 the full control effect; nearly all actives have a fitted effect of over 55% in size
#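 Overnight (16 hr) co-exposure of 2,000 cells/well to 5-fluorouridine and compound at 37 °C preceded detection. Luciferase was quantified via ONE-Glo luminescence; loss of signal denotes inhibition.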
# Rab9 prom act – qHTS Assay for Rab9 Promoter Activators. 320,000 tested, 2.8% active. Huh7 Rab9 promoter-luciferase reporter, luminescence, 24 h. AID 485297, 2010. Potency, µM (doses to about 9.22 µM), for the others: top-dose activation, negative = inhibition, hits mostly activators; further: % of control where 0% means no effect; nearly all actives have a fitted effect of over 60% in size
#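 Huh7 cells stably carrying Rab9 promoter–luciferase reporter, plated 1500 cells/well, compound added after 2 h and incubated 24 h at 37 °C; luciferase luminescence then read after 10 min with detection reagent.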
# FLuc counter – qHTS profiling assay for firefly luciferase inhibitor/activator using purifed enzyme and Km concentrations of substrates (counterscreen for miR-21 project); AID 588342, 2011; Potency, µM (highest dose often 57.5 µM), for the others: top-dose activity change, negative = inhibition, actives largely listed as inhibitors; purified FLuc, Km substrates, luminescence inhibition; 360,000 tested, 6.9% active;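 further: plate controls were vehicle for no effect and reference inhibitor for full effect; nearly all actives have a fitted effect of over 55% in size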
# Target sequence (P08659 whole entry, looked up): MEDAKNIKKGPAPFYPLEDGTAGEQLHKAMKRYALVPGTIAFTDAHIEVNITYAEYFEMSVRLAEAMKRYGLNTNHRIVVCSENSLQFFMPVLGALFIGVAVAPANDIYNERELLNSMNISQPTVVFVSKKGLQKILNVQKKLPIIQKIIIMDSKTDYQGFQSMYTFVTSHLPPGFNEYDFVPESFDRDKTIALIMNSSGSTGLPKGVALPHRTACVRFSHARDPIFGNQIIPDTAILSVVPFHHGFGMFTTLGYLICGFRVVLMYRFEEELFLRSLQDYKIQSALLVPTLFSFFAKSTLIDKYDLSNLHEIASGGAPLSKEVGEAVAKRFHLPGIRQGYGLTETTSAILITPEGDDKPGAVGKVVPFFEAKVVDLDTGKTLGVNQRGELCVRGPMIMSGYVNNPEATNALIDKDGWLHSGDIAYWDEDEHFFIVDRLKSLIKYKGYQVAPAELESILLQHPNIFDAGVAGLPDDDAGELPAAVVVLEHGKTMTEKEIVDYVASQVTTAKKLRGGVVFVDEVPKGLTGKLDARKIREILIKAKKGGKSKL
#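 Purified P. pyralis luciferase (10nM final) with 10uM D-luciferin and 10uM ATP (Km levels) in 50mM Tris acetate pH 7.5, 10mM Mg acetate, 0.01% Tween-20, 0.05% BSA; qHTS 6-point titration, ~60 µM downward; luminescence read.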
# Starred values were filed as active, the others as inactive; ? = inconclusive; nt = no result given; [ ] = another dose, or the depositor's remark. The call rests on the fitted dose curve; in most records, active means well fitted curve in the direction sought with a large enough effect; inconclusive means small, poorly fitted or top-dose-only effect, or another doubt; inactive means no such curve, though single readings can be large; an effect the other way counts as inactive or inconclusive. Potency means the concentration at half of the fitted maximal effect.
SMILES,ELG1 genotox,NPC1 promoter act,SMN2 splice enh,ELG1 repair inh,Rab9 prom act,FLuc counter
COc1ccc(O)c(-c2cc(-c3ccc(F)cc3)n[nH]2)c1,?,4.5µM*,nt,?,?,15µM*
CC(C)[C@H](NC(=O)c1ccccc1)C(=O)OCC(=O)NCc1ccc2c(c1)OCO2,2%,nt,nt,-6%,nt,nt
CCOc1cccc(C=Nc2cc(C)cc(C)c2O)c1O,3%,3%,14%,-24%,9%,27µM*
CC(C)C(=O)Nc1ccccc1C(=O)OCC(=O)c1ccc2c(c1)OCCO2,0%,?,-18%,-28%,2.8µM*,1.3µM*
C/C(=N\NC(=O)c1ccc(N/N=C(\C)c2ccc(O)cc2)cc1)c1ccc(O)cc1,0%,?,nt,8.2µM*,?,4.8µM*
CCOc1ccccc1Nc1ncnc2ccc(Br)cc12,-6%,6%,nt,0%,6%,-1%
O=C(NCc1cccs1)C1CCCN1C(=O)Nc1ccccc1Cl (stereo unspecified),-3%,-1%,nt,10%,6%,-1%
CC(C)(C)N(NS(=O)(=O)c1ccc(F)cc1)c1ccccc1,1%,-40%,nt,13%,0%,-1%
O=C(/C=C/c1ccc2c(c1)OCO2)c1ccccc1,nt,nt,1%,nt,nt,nt
NC(=O)C1CC(=O)N(c2ccc(OCc3ccc(Cl)cc3)cc2)C1 (stereo unspecified),?,2.8µM*,nt,?,2.8µM*,8.5µM*
CNS(=O)(=O)c1cc(Br)ccc1S(=O)c1ccccc1C(=O)O (stereo unspecified),0%,2%,nt,-6%,0%,1%
COc1ccc(-c2ccc(-c3noc(-c4cccs4)n3)c(OC)n2)cc1,?,16%,12%,?,28%,-14%
Cc1[nH]n(-c2ccccc2)c(=O)c1N=Nc1cccc([N+](=O)[O-])c1,0%,27%,nt,9%,19%,13µM*
COc1ccc(NC(=S)Nc2cc(C)[nH]n2)cc1Cl,15%,?,nt,?,?,17µM*
COc1cc(/C=C2/C(=O)N(c3cccc(Br)c3)N=C2C)cc(OC)c1O,-3%,-3%,nt,-1%,0%,17µM*
Cc1cc2nnc(SCC(=O)Nc3cc(S(=O)(=O)N4CCOCC4)ccc3Cl)n2c2ccccc12,-8%,-3%,-22%,18µM*,0%,-20%
FC(F)(F)c1ccccc1NC(=S)N1CCCC1,2%,-3%,nt,-5%,3%,0%
COc1ccc(NC(=O)CCS(=O)(=O)c2ccc3c(c2)oc(=O)n3C)cc1,0%,-8%,nt,14%,5%,1%
O=C1/C(=C/c2cccnc2)CC/C1=C\c1cccnc1,-22%,-2%,-21%,?,-9%,?
Cc1ccc(N2CC(C(=O)N/N=C/c3c(F)cccc3Cl)CC2=O)cc1 (stereo unspecified),3%,-1%,nt,9.2µM*,1%,0%
CCOC(=O)CN1C(=O)SC(Nc2ccc(C)cc2)C1=O (stereo unspecified),0%,1%,nt,7%,0%,-1%
C=CC[C@@H](C(=O)O)c1ccccc1,nt,nt,3%[9.22 µM],nt,nt,nt
N#CCCN(C(=O)CSc1ncccn1)c1ccc2c(c1)OCCO2,-2%,2%,nt,1%,-4%,3%
CCc1ccccc1NCc1nnc2n1CCCCC2,nt,nt,nt,nt,nt,-3%
CCN(CC)c1ccc(NC(=O)COC(=O)c2ccc3ccccc3n2)cc1,1%,11%,23%,26%,-4%,24µM*
SMILES,ELG1 genotox,NPC1 promoter act,SMN2 splice enh,ELG1 repair inh,Rab9 prom act,FLuc counter
Cc1ccccc1-n1c(SCC(=O)c2c(N)n(C)c(=O)n(C)c2=O)nnc1-c1cccnc1,-8%,-2%,-14%,?,-5%,3%
CC1=NN(C(N)=S)C(=O)C1N=Nc1cccc(C(=O)O)c1 (stereo unspecified),2%,?,nt,-16%,2.5µM*,4.8µM*
COC(=O)c1ccccc1OCCCOc1ccc(C=O)cc1OC,?,8%,-41%,?,28%,-18%
O=C(O)/C=C/C(=O)Nc1ccc2c(c1)C(=O)c1ccccc1C2=O,9%,5%,nt,?,13%,17µM*
Cc1ccc(NC(=O)CSc2nnc(-c3n[nH]c4ccccc34)n2-c2ccccc2)c(C)c1,-11%,0%,-27%,23µM*,0%,3%
CC1Cc2ccccc2N1C(=O)CSc1nccc(=O)[nH]1 (stereo unspecified),1%,-11%,nt,7%,-1%,-3%
CCNc1nc(NCC)n2c(SC(C(=O)Nc3cc(C)ccc3OC)c3ccccc3)nnc2n1 (stereo unspecified),-4%,-3%,-11%,23µM*,0%,3%
COc1ccccc1N1CCN(C(=O)c2cccc(S(=O)(=O)N3CCCCCC3)c2)CC1,-5%,-3%,nt,13µM*,-5%,3%
Cc1ccc(-c2csc(NC(=O)/C=C/c3ccco3)c2C(=O)O)cc1,?,3.2µM*,11µM*,?,1.8µM*,6µM*
Cc1ccc(C)c(S(=O)(=O)NC(C)C(=O)Nc2ccc(-c3nc4ccccc4s3)cc2)c1 (stereo unspecified),?,3.5µM*,5%,?,3.2µM*,7.6µM*
Cn1c(CNC(=O)CCNC(=O)c2cccc(F)c2)cc(=O)n(C)c1=O,2%,-4%,nt,0%,-2%,1%
O=C(CSc1nnc(Cc2ccccc2)o1)Nc1ccccc1,4%,-1%,4%,4%,-10%,-1%
O=C(Nc1cccc(Br)c1)c1ccc(OC2CSC2)cc1,3.3µM*,?,74%,?,2.2µM*,2.7µM*
COc1ccc(/C=C/C(=O)Nc2cc(C)on2)cc1,14%,2.8µM*,10µM*,?,1.6µM*,?
Cc1nc2ccccc2nc(C)c1=NOCc1ccc(C#N)cc1,-5%,0%,-2%,7%,-1%,0%
Cc1cc(Nc2ccccc2)n(C(=O)c2ccccc2)n1,?,10%,-13%,?,28%,12µM*
Cc1cccc(C)c1NC(=O)CN1C(=O)N(C)Cc2ccccc21,1%,-1%,-11%,-5%,11%,-1%
COc1ccc2nc3sc(C(=O)N4CCN(c5ccccc5)CC4)cc3cc2c1,nt,nt,-4%,nt,nt,-1%
CCOC(=O)c1ccc(NC(=S)Nc2ccccn2)cc1,15µM*,?,12%,?,25%,-19%
Cc1cc(NC(=O)c2cccc(F)c2)no1,?,26%,14%,?,26%,?

# Bioassay records from PubChem.
